Screening results: PubChem, National Center for Advancing Translational Sciences (NCATS)
TrxR1 substrate = rat thioredoxin reductase 1 substrate activity. purified TrxR1 substrate turnover, NADPH consumption readout. Potency, µM (doses to about 114 µM), for inactives: at the top dose activity change, negative = substrate turnover. 0.01% of 390,000 active. AID 588456; also: potency is read from the fitted curve at half-maximal effect; % is scaled to controls: 0 for no effect and ±100 for the full control effect; nearly all actives have a fitted effect of over 50% in size
Target sequence (O89049 whole entry, looked up): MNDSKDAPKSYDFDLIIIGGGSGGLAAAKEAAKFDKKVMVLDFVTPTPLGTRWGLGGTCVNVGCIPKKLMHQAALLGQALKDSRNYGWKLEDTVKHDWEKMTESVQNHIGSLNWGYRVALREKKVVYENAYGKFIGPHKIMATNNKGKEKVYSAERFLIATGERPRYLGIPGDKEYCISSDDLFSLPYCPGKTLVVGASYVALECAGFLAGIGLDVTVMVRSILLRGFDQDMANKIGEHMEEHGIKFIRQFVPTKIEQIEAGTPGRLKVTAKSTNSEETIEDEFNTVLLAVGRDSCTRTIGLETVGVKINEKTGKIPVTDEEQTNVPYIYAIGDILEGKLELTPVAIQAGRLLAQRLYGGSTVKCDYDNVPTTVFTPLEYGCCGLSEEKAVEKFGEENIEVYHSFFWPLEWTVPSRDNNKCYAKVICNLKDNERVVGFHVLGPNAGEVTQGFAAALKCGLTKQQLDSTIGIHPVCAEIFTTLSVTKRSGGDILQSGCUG
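Rat TrxR1, dispensed at 90 nM, was prereduced with 400 uM NADPH (final) for 5 min at ~22 deg C, then incubated with compound 15 min before 400 uM selenite. A first-read NADPH fluorescence drop versus no-compound background flagged substrates.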
Eya2 phos inh = Eya2 (human) phosphatase inhibition | Potency, µM (top dose mostly 76.9 µM), inactives show top-dose activity, negative = inhibition, usual class: inhibitors | 0.006% of 330,000 active | recombinant Eya2, OMFP fluorescence dephosphorylation (OMFP is methylfluorescein phosphate) | AID 488837; also: potency is read from the fitted curve at half-maximal effect; % is scaled to controls: 0 for no effect and ±100 for the full control effect
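Eya2 protein (added as 0.2 uM solution) was preincubated with compound for 10 min at ambient temperature in 50 mM HEPES pH 7.5, 50 mM NaCl, 5 uM MgCl2, 0.05% BSA, 1 mM DTT. OMFP (added at 50 uM) then reacted 10 min; fluorescence read at 485/525 nm.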
RGS4 inh = blocks human RGS4-accelerated GTP hydrolysis | Transcreener GDP fluorescence polarization, RGS4-accelerated GTP hydrolysis | Potency, µM (series often up to 114 µM), for the others: at the top dose activity change, negative = inhibition, hits mostly inhibitors | 0.039% of 390,000 active | AID 504845; also: potency is read from the fitted curve at half-maximal effect; % is scaled to controls: 0 for no effect and ±100 for the full control effect; nearly all actives have a fitted effect of over 75% in size
Target sequence (P49798 whole entry, looked up): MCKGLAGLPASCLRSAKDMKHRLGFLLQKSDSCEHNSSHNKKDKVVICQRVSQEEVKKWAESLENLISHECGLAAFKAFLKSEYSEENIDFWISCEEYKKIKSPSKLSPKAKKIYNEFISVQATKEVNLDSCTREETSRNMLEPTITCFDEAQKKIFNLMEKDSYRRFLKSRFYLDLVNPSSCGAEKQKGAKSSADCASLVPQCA
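MLSMR compounds (23 nl, pin-transferred) preincubated 10 min at room temperature with a 500nM (2x) first reagent, then RGS4 at 900nM (2x) plus Transcreener GDP mix added; fluorescence polarization (620/688 nm) read before and after 90 min at 30 °C.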
rTrxR1 inhibitor = inhibitors of rat thioredoxin reductase 1 | O89049 | recombinant rTrxR1, NADPH fluorescence consumption, selenite substrate | Potency, µM (highest dose often 114 µM), without a hit: top-dose activity change, negative = inhibition, usual class: inhibitors | 1% of 390,000 active; also: potency is read from the fitted curve at half-maximal effect; % is scaled to controls: 0 for no effect and ±100 for the full control effect; nearly all actives have a fitted effect of over 65% in size
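Rat TrxR1 (90 nM in the dispensed reagent) was pre-reduced with 400 uM NADPH for 5 min at room temperature, then incubated with compound for 15 min. After 400 uM selenite was added, NADPH fluorescence (Ex 340/Em 450 nm) was followed for 8 min.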
mIDH1 inhibitor = human IDH1 R132H inhibition | O75874 | IDH1-R132H enzyme, NADPH consumption, diaphorase/resazurin fluorescence | Potency, µM (titrated, usually from 76.6 µM), for the others: at the highest dose activity change, negative = inhibition, most hits filed as inhibitors | 0.093% of 390,000 active; also: potency is read from the fitted curve at half-maximal effect; % is scaled to controls: 0 for no effect and ±100 for the full control effect; nearly all actives have a fitted effect of over 65% in size
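IDH1-R132H (0.5 ug/mL) preincubated 30 min with compound, then NADPH (0.016 mM) and alpha-KG (2 mM) added; 80 min at RT, pH 7.5. Remaining NADPH coupled via diaphorase/resazurin to fluorescence (540/590 nm); concentration-response curves normalized to no-enzyme control.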
IDH1 autofl = autofluorescence interference, mutant IDH1 hit counter-screen. 750 tested, under 10 active. inhibition of signal, % at 51.2 µM. Resorufin detection reagent fluorescence interference, cell-free. shares compounds with mIDH1 inhibitor;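 also: 0% = wells with normal resorufin and full inhibition = wells lacking resorufin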
WT IDH1 inh = wild-type IDH1 (human) inhibition counterscreen. shares compounds with mIDH1 inhibitor. WT IDH1 enzyme, NADPH diaphorase/resazurin fluorescence. Potency, µM (series often up to 115 µM), inactives show at the top dose activity change, negative = inhibition, usual class: inhibitors. 9% of 750 active;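 also: potency is read from the fitted curve at half-maximal effect; 0% = full WT IDH1 enzyme control and full inhibition = no enzyme wells; nearly all actives have a fitted effect of over 55% in size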
IDH1 R132H conf = confirmation of human mutant IDH1 inhibitors; Potency, µM (top dose mostly 76.6 µM), for the others: top-dose activity change, negative = inhibition, actives largely listed as inhibitors; IDH1 R132H enzyme, NADPH diaphorase/resazurin fluorescence; shares compounds with mIDH1 inhibitor; AID 624002; 83% of 750 active; also: potency is read from the fitted curve at half-maximal effect; nearly all actives have a fitted effect of over 50% in size
Numbers without * were called inactive; u = inconclusive; x = no result shown; [ ] = remark or other dose. Sampled rows, rich in hits. Any-hit rate of the full collection: about 1.1%. Calls follow the shape of the dose curve; as a rule, active = well fitted curve in the direction sought with a large enough effect; inconclusive = small, poorly fitted or top-dose-only effect, or another doubt; inactive = no such curve, though single readings can be large; an effect the other way counts as inactive or inconclusive.

SMILES	TrxR1 substrate	Eya2 phos inh	RGS4 inh	rTrxR1 inhibitor	mIDH1 inhibitor	IDH1 autofl	WT IDH1 inh	IDH1 R132H conf
COc1cc(N(C(=O)Cc2cccs2)C(C(=O)NC2CCCCC2)c2ccc(C)cc2)ccc1-n1cnnn1 (stereo unspecified)	-1.9%	3.1%	-2.9%	1.3%	23.3µM*	-5.6	0.2%	7.08µM*
O=C(c1ccncc1)N1N=C(c2ccc(Cl)cc2)CC1c1ccccc1O (stereo unspecified)	-3.0%	-7.7%	8.1%	1.8%	52.1µM*	2.2	-2.1%	35.5µM*
Cc1ccc2c(c1)Oc1ccc(NC(=O)CCl)cc1C(=O)N2	2.2%	-3.4%	6.5%	u	13.1µM*	-2.0	70.8µM*	6.31µM*
CCN(CC)C(=O)c1sc2c(c1C)c(=O)n(-c1ccccc1)c(=O)n2Cc1cc(=O)n2ccccc2n1	6.3%[57.1 µM]	x	28.4%	12.9%[57.1 µM]	-8.0%	x	x	x
CSc1nnc2n(C)c3c(c(=O)n12)C1(CCCC1)Cc1ccccc1-3	11.8%	-23.4%	-11.0%	9.3%	6.6%	x	x	x
COc1cccc(CNC(=O)C2CCN(S(=O)(=O)c3cccs3)CC2)c1	9.3%	-1.2%	2.2%	8.7%	0.3%	x	x	x
O=S(=O)(NCC(c1cccs1)S(=O)(=O)c1ccccc1)c1ccc(F)c(C(F)(F)F)c1 (stereo unspecified)	-11.0%[57.1 µM]	x	15.8%	-6.2%[57.1 µM]	-10.1%	x	x	x
COc1ccc(NC(=O)C/C(C)=N/NC(=O)c2ccncc2)c([N+](=O)[O-])c1	3.6%[57.1 µM]	-5.0%	-14.3%	6.3%[57.1 µM]	7.3%	x	x	x
COc1cc(C(C2C(=O)CC(C)(C)CC2=O)C2C(=O)CC(C)(C)CC2=O)ccc1OC(C)=O	6.6%[57.1 µM]	x	-34.8%	u	5.4%	x	x	x
Cc1ccsc1C1Nc2ccc3ncccc3c2C2=C1C(=O)CC(C)(C)C2 (stereo unspecified)	20.0%[57.1 µM]	6.1%	7.1%	24.4%[57.1 µM]	u	-19.4	u	2.82µM*
O=C1NC[C@@H](Cc2cccc3ccccc23)N(CCCCC2CCCCC2)C1=O	1.9%	3.0%	0.7%	14.3%	u	1.5	-19.3%	39.8µM*
O=C1c2ccccc2-c2n[nH]c(=O)c3ccc(N4CCCCC4)c1c23	-7.1%	-0.5%	-19.4%	9.3%[57.1 µM]	u	-3.7	u	31.6µM*
O=C1/C(=C/c2ccc(O)c(O)c2)SC(=S)N1Nc1ccccc1	-5.2%	-0.5%	-53.1%	-1.8%	-2.1%	x	x	x
CCOC(=O)c1cc(-c2ccc(/C=C3/C(=O)N(c4ccc(C(=O)O)cc4)N=C3C)o2)ccc1Cl	-3.9%	3.1%	u	-7.8%	u	4.1	5.01µM*	1.26µM*
COc1ccccc1-n1c(SCC(=O)O)nc2c(sc(=S)n2-c2ccc(Cl)c(C)c2)c1=O	-5.0%	-11.2%	-26.8%	1.8%	20.3%	x	x	x
CCOc1ccc(CCN2C(=O)C(=O)N([C@@H](Cc3ccc(O)cc3)CN3CCC[C@@H]3CN3C(=O)C(=O)NC[C@@H]3Cc3ccccc3)C[C@@H]2Cc2ccccc2)cc1	-2.2%	x	u	12.4%	31.6µM*	-6.3	5.4%	10µM*
O=S(=O)(c1ccc(NC(=S)N/N=C/c2ccc(Oc3ccccc3)cc2)cc1)N1CCOCC1	-2.6%	9.2%	3.3%	8.5%	u	-1.1	-4.6%	-21.8%
CCN(CC)c1nc(C)c(C(C)=O)cc1C#N	10.7%[57.1 µM]	17.0%	-3.2%	21.0%[57.1 µM]	6.9%	x	x	x
Cc1oc(-c2ccc(Cl)cc2)nc1CS(=O)CC(=O)NCCCN1CCN(Cc2ccccc2)CC1 (stereo unspecified)	2.1%	-7.1%	-9.4%	-24.2%	-7.0%	x	x	x
CN1/C(=C\C=N\O)C(C)(C)c2ccccc21	-1.5%	8.8%	2.0%	24.7%	-0.3%	x	x	x
CN(C)CCOC(C1CCCCC1)C1CCCCC1	8.0%	-27.5%	0.2%	31.0%	4.5%	x	x	x
CSc1ccc(-c2sc(Nc3ccccc3)n[n+]2-c2ccc(F)cc2)cc1	-4.3%	2.1%	-39.4%	-5.5%	-1.2%	x	x	x
Cc1ccc(N(C(=O)c2snc(C(N)=O)c2N)C(C(=O)NC2CCCC2)c2ccco2)cc1 (stereo unspecified)	-6.8%	4.0%	-7.1%	-22.9%	u	6.5	-1.5%	28.2µM*
CCCCC[C@H](O)/C=C/[C@@H]1[C@@H](C/C=C\CCCC(=O)O)[C@@H](O)C[C@H]1O	1.4%	-9.0%	14.4%	14.3%	5.5%	x	x	x
Cc1ccccc1NC(=O)Cn1c(=O)n(CCCCCC(=O)NCc2ccc3c(c2)OCO3)c(=O)c2sccc21	1.8%	x	-29.7%	17.3%	-2.7%	x	x	x
SMILES	TrxR1 substrate	Eya2 phos inh	RGS4 inh	rTrxR1 inhibitor	mIDH1 inhibitor	IDH1 autofl	WT IDH1 inh	IDH1 R132H conf
CC(C)c1ccc(S(=O)(=O)N2CCN(CCC(=O)Nc3ccc(N(C)C)cc3)CC2)cc1	3.0%[57.1 µM]	-39.1%	10.0%	3.1%[57.1 µM]	46.5µM*	-0.9	-1.1%	22.4µM*
CC1(C)c2ccccc2N2CC(=O)NC21/C=C/c1ccco1 (stereo unspecified)	-5.5%	2.6%	u	u	1.5%	x	x	x
O=C1NC[C@H](Cc2ccccc2)N(C[C@H]2CCCN2C[C@H](Cc2ccc(O)cc2)N2C[C@H](Cc3ccc(O)cc3)N(CC3CCCCCC3)C(=O)C2=O)C1=O	2.9%	x	-29.0%	12.7%	u	2.6	4.8%	15.8µM*
Cc1ccc(N(C(=O)Cc2cccs2)C(C(=O)NC2CCCCC2)c2ccccn2)cc1C (stereo unspecified)	-10.6%	-2.7%	-11.2%	-8.5%	u	-1.1	2.1%	10µM*
CC(C)=CCc1c(O)cc(O)c2c(=O)c3c(CC=C(C)C)c(O)ccc3oc12	-3.8%	x	5.7%	15.6%	44.7µM*	3.6	5.8%	39.8µM*
CC(C)(C)c1ccc(C2NC(=O)c3n[nH]c(-c4cccs4)c32)cc1 (stereo unspecified)	0.2%	x	-4.7%	-5.4%	u	0.3	0.4%	39.8µM*
CCCCC(C)(O)C/C=C/[C@H]1[C@H](O)CC(=O)[C@@H]1CCCCCCC(=O)OC (stereo partly specified)	x	2.2%	x	x	x	x	x	x
O=C1CN(C(=O)COC(=O)c2ccc(N3CCCCCC3)c([N+](=O)[O-])c2)c2ccccc2N1	6.4%[57.1 µM]	-3.7%	8.3%	11.8%[57.1 µM]	-3.6%	x	x	x
